Source: PubChem BioAssay
An excerpt weighted towards active compounds, which were near 19% of everything screened.
Pf growth 96h = Primary qHTS for delayed death inhibitors of the malarial parasite plastid, 96 hour incubation; P. falciparum luciferase reporter growth, 96 h; Potency, µM (titrated, usually from 28.7 µM), for inactives: top-dose activity change, negative = inhibition, most hits filed as inhibitors; actives 6.9% (n = 320,000); further: potency means the concentration at half of the fitted maximal effect; on the % scale 0 is the no-effect control and ±100 the full control effect
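Two-generation exposure (96 h) targets delayed-death phenotype. Reporter parasites carrying integrated firefly luciferase, in red cells at 2% hematocrit and 0.05% parasitemia final, kept at 37 C, 5% CO2; luminescence loss indicates inhibition.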
Shiga toxin inh = A qHTS for Small Molecule Inhibitors of Shiga Toxin; Vero cells, Shiga toxin protein synthesis inhibition reporter; inhibition, % at 38.7 µM; actives 9.2% (n = 290,000); AID 2315, 2010; in the data active means inhibition mostly above about 28%, no sharp cut-off; inactive means mostly below about 43%; further: 0% is about no effect
Cycloheximide cs = Cycloheximide Counterscreen for Small Molecule Inhibitors of Shiga Toxin; cell reporter, cycloheximide protein synthesis inhibition counterscreen; max response, %; actives 12% (n = 300,000); AID 2314, 2010; in the data active means max response mostly above about 13%, no sharp cut-off; inactive means mostly below about 14%; further: read at 38.3 µM for the half of the compounds with a filed dose; 0% is about no effect
Pf growth 48h = Primary qHTS for delayed death inhibitors of the malarial parasite plastid, 48 hour incubation; actives 5.9% (n = 310,000); Potency, µM (top dose mostly 28.7 µM), for inactives: at the top dose activity change, negative = inhibition, hits mostly inhibitors; P. falciparum luciferase growth in erythrocytes, 48 h; further: potency means the concentration at half of the fitted maximal effect; on the % scale 0 is the no-effect control and ±100 the full control effect
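Luciferase-expressing P. falciparum in infected erythrocytes (2% hematocrit, 0.1% parasitemia final) in RPMI 1640/0.5% Albumax were exposed to compound for 48 hours at 37 C, 5% CO2; growth read as luminescence.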
SARS PLP yeast = qHTS of Yeast-based Assay for SARS-CoV PLP; Potency, µM (titrated, usually from 32.9 µM), without a hit: at the highest dose activity, positive = growth rescue, actives largely listed as activators; actives 0.19% (n = 330,000); S. cerevisiae expressing SARS-CoV PLpro, growth rescue; calls by dose curve; further: potency means the concentration at half of the fitted maximal effect; 0% is about no effect; nearly all actives have a fitted effect of over 55% in size
AMA1 RON2 block = qHTS for Inhibitors of AMA1-RON; Towards Development of Antimalarial Drug Lead: Primary Screen. Plasmodium falciparum AMA1 (3D7) - RON2 peptide interaction. AlphaScreen AMA1-biotinylated RON2 peptide binding. Potency, µM (doses to about 58.2 µM), inactives show at the top dose activity change, negative = inhibition, hits mostly inhibitors. actives 0.2% (n = 360,000). AID 720542, 2013;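 further: potency means the concentration at half of the fitted maximal effect; 0% = vehicle wells and -100% = peptide control; nearly all actives have a fitted effect of over 45% in size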
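AMA1 (3D7) with his tag at 25 nM final met compounds first, then biotinylated RON2 peptide at 25 nM; detection used donor plus acceptor beads, 10 µg/mL apiece, read by AlphaScreen after 30 min at room temperature.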
* marks the source's active call; other numbers are inactive results; ? = inconclusive; . = not tested or not shown; + = active, no number; ! = not active in a repeat; [ ] = remark or other dose. Unless noted, the call rests on the fitted dose curve; in most records, active means well fitted curve in the direction sought with a large enough effect; inconclusive means small, poorly fitted or top-dose-only effect, or another doubt; inactive means no such curve, though single readings can be large; an effect the other way counts as inactive or inconclusive.

SMILES	Pf growth 96h	Shiga toxin inh	Cycloheximide cs	Pf growth 48h	SARS PLP yeast	AMA1 RON2 block
COc1ccc(/C=C/C(=O)c2cc3cccc(OC)c3oc2=O)cc1	8%	21	20	0%	0%	-7%
CCc1ccc(/C=C2\Oc3c(ccc(O)c3CN3CCN(C)CC3)C2=O)cc1	?	-8	-1	?	-1%	2%
COC(=O)Cn1c(=NC(=O)c2ccc(Cl)s2)sc2cc(C)ccc21	3%	39	18*	86%	-11%	1%
Cc1ccc(C(=O)NCC(=O)NCC(c2ccco2)N2CCCCC2)cc1C (stereo not drawn)	?	.	.	?	3%	0%
Cc1onc(-c2ccccc2)c1C(=O)Nc1nnc(N2CCCCCC2)s1	107%	9	4	?	-2%	5%
COC(=O)Nc1ccc2c(c1)ncn2C1CCCCC1	.	31*	23*	69%	6%	-4%
O=C1NC[C@H](CCCCN2C[C@H](Cc3ccc(O)cc3)N(CC3CCCCC3)C(=O)C2=O)N(CCc2ccc(O)cc2)C1=O	.	.	.	.	.	1%
O=C(Cn1cnnn1)NC1CCCN(Cc2ccccc2F)C1 (stereo not drawn)	5.2µM*	-5	1	15%	4%	1%
O=C(CC1NCCc2ccccc21)Nc1ccc(Oc2ccccc2)cc1 (stereo not drawn)	?	-13	15	352%	-3%	4%
CCN(CC)S(=O)(=O)c1ccc(NC(=O)COC(=O)CNS(=O)(=O)/C=C/c2ccccc2)cc1	8%	-5	-1	-7%	-13%	-6%
O=C1/C(=C/c2cccc([N+](=O)[O-])c2)CCc2ccccc21	?	57*	59*	34%	-95%	?
CCC1CN(C(=O)N2CCC(C(=O)NCc3ccco3)CC2)c2cc(C)ccc2O1 (stereo not drawn)	13µM*	-4	-8	-24%	23%	-10%
COc1ccc2oc(=O)c(-c3csc(Nc4cccc(O)c4)n3)cc2c1	42%	58*	48*	18%	-79%	-1%[11.6 µM]
Brc1ccc(-c2csc(N3CCC(c4ccccc4)C3)n2)cc1 (stereo not drawn)	8.3µM*	-9	8	31%	-2%	14%
O=C(N/C(=C/c1ccc(Cl)cc1)c1nc2ccccc2[nH]1)c1ccco1	214%	-18	-1	6%	3%	9%
Cc1cc(-c2ccc(C(C)C)c(S(=O)(=O)N3CCC(C)CC3)c2)on1	?	-4	1	12µM*	-2%	6%
CCN(CC)S(=O)(=O)c1ccc(C2=NOC3(C2)N(C)c2ccccc2C3(C)C)cc1 (stereo not drawn)	13µM*	16	1	12µM*	-3%	-6%
C=CCOc1ccc(CN(C)C(=O)CNC(=O)c2ccc(-c3ccccc3)cc2)cc1	-29%	30	5	13µM*	0%	-4%
COc1ccc(C(=O)CC(c2ccccc2)S(=O)(=O)c2ccc(C)cc2)cc1 (stereo not drawn)	?	-12	-3	-5%	-2%	.
CC(C)c1ccccc1OS(N)(=O)=O	14%	-8	-1	39%	3%	8%
O=[N+]([O-])c1ccc(O)c([N+](=O)[O-])c1	.	.	.	.	.	0%
O=C1C(=O)N(CCN2CCOCC2)C(c2ccccc2F)/C1=C(\O)c1ccc(S(=O)(=O)N2CCOCC2)cc1 (stereo not drawn)	-27%	20	-3	27%	1%	-9%
Cc1[nH]n(-c2ccccc2)c(=O)c1C=NCCc1ccccc1	38%[5.75 µM]	66*	21*	14%	-2%	6%
C=CCOc1cccc(/C=C2\C(=O)N(Cc3ccc(C)cc3)C(C)=C2C(=O)OC)c1	6.6µM*	-12	-1	15µM*	-4%	?
CCOC(=O)C1(CCc2ccccc2)CCN(Cc2cccc3cnccc23)CC1	7.4µM*	-3	-1	?	-1%	-20%
COc1cc(CNc2ncnc3c2ncn3[C@H]2CN(Cc3ccncc3)C[C@@H](CO)O2)cc(OC)c1OC	.	.	.	.	.	-2%
O=C(Nc1ccccc1F)c1ccc(Br)o1	14%	+!	55*	54%	2%	8%
CC1CCN(CCNC(=O)c2ccc(NC(=O)C3CCCO3)cc2)CC1 (stereo not drawn)	1%	-11	-1	3%	15%	-19%
